Consider 38 compounds from PubChem BioAssay AID598 (SRMLSC, 2007).

Each structure is given as a SMILES string. Among all 85,000 compounds or so, about 5,100 (6%) were called active.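 How the source made its calls: active means viability at or below 40%; inactive means viability above 40%.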 Shown is part of a subset that was picked to be rich in actives.

The assay in a line: H69AR cell viability reduction – human, 86K library, primary screen (AID 598).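 Further: multidrug resistant small cell line overexpressing MRP-1 efflux transporter; 100% = mean luminescence of untreated control wells.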 The following applies: H69AR lung tumor viability, ATP luminescence, 72 h; at 10 µM; hits give low values.
As for `COc1ccc(-n2nnnc2SCc2nc(N)nc(N3CCOCC3)n2)cc1`, the viability was 94.2% (inactive).

Consider `Cc1ccc2nc(-c3ccc(SCC(=O)Nc4cc(C)on4)nc3)[nH]c2c1`, for which the viability was 10.7% (active).

Take `O=S(=O)(Cc1cc(Sc2ccccc2)nc(-c2ccccc2)n1)c1ccccc1`: the viability is 84.3% (inactive).

With `CCOc1cc(NC(=O)c2cnccn2)c(OCC)cc1NC(=O)c1ccc(C)cc1`, the viability was 110% (inactive).

In the case of `CCCC(=O)Nc1ccc(C(=O)NCCCn2ccnc2)cc1`, the viability was 15.8% (active).

For the compound `COc1cccc(-c2nnc(NC(=O)c3ccc(S(=O)(=O)N(CC(C)C)CC(C)C)cc3)o2)c1`, the viability is 13.2% (active).

As to `CCOC(=O)Nc1sc(C(=O)N(C)C)c(C)c1C(=O)OCC`, the viability is 84.2% (inactive).

With `Cc1cc(=O)oc2ccc(OCC(=O)O)cc12`, the viability was 97.4% (inactive).

`NC(=O)C1(N2CCCCC2)CCN(C2CC(=O)N(Cc3ccc(N4CCCC4=O)cc3)C2=O)CC1` (stereo not drawn): the viability was 100% (inactive).

For the compound `O=C(COC(=O)c1ccc(S(=O)(=O)N2CCc3ccccc3C2)cc1)NC(=O)NCc1ccco1`, the viability is 18.3% (active).

For the compound `CCCNC(=O)CN(Cc1ccccc1F)S(=O)(=O)c1ccc(C)cc1`, the viability was 98.5% (inactive).

As to `Cc1nnc(SCc2nc3ccccc3nc2C)s1`, the viability is 97.2% (inactive).

Consider `Cc1cc(C)n(C(=O)CCNC(=O)c2ccccc2Cl)n1`, for which the viability was 104% (inactive).

As for `O=C(Nc1ccc2ccccc2c1)Nc1ccc2snnc2c1`, the viability was 7.33% (active).

Regarding `CC(C)CNC(=O)CC(c1ccccc1)c1c(O)ccc2ccccc12` (stereo not drawn), the viability was 92.8% (inactive).

Regarding `O=C(Nc1ccon1)c1sc2ccccc2c1Cl`, the viability was 88.1% (inactive).

As to `CCn1c(SCC(=O)Nc2nc3ccc(OC)cc3s2)nnc1-c1ccoc1C`, the viability is 58.8% (inactive).

`Cc1nc2cc(NC(=O)NCc3ccccc3)ccc2o1`: the viability was 95.1% (inactive).

Turning to `COc1ccc(CNCCCO)cc1OC`, the viability was 111% (inactive).

Turning to `CC(C)NC(=O)C(=O)NCCN1CCN(S(=O)(=O)c2ccc(Cl)cc2)CC1`, the viability was 94.6% (inactive).

As for `C=CCN(C(=O)Nc1ccc2oc(C)nc2c1)c1ccccc1`, the viability was 78.7% (inactive).

For `CC(C)(C)c1ccc(C(=O)NCCC(=O)NCc2ccco2)cc1`, the viability was 87.7% (inactive).

As for `Cn1c(COc2ccc(Cl)cc2)nc2ccccc2c1=O`, the viability was 77.5% (inactive).

As to `O=C(Nc1ccc(Br)cc1)c1cccc(NC(=O)C2C3CC4OC(=O)C2C4C3)c1` (stereo not drawn), the viability is 79.9% (inactive).

For `CC(Nc1nc(N2CCCC2)nc2ccccc12)c1ccccc1` (stereo not drawn), the viability is 12.4% (active).

Regarding `Cc1nc(SCC(=O)Nc2cc(C)on2)c2c3c(sc2n1)CCCC3`, the viability was 94% (inactive).

Turning to `COc1ccc(OC)c(Nc2nc(-c3ccc(O)c(O)c3)cs2)c1`, the viability is 30.8% (active).

In the case of `CC(C)(C)c1nc2ccccc2c(=O)n1N1C(=O)c2ccccc2C1=O`, the viability is 63.5% (inactive).

`CCCSc1nc2c(c(=O)[nH]c(=O)n2C)n1CCc1ccccc1`: the viability is 74% (inactive).

Consider `CCCn1c(SCC(=O)Nc2cccc(C(=O)OCC)c2)nnc1-c1ccoc1C`, for which the viability was 78.9% (inactive).

Turning to `COc1ccc(N2CCN(Cc3cc(=O)oc4ccc5ccccc5c34)CC2)cc1`, the viability was 71.9% (inactive).

As to `Cc1cc2nc(C)n(CCCNC(=O)Nc3ccccc3)c2cc1C`, the viability is 91.7% (inactive).

For `CCOC(=O)Cc1csc(NC(=O)Nc2ccccc2)n1`, the viability is 96.7% (inactive).

For the compound `COc1cccc(N(CC(=O)NCCSc2ccccn2)S(C)(=O)=O)c1`, the viability is 95.5% (inactive).

For the compound `OC(CNCC1CCCO1)Cn1c2ccc(Br)cc2c2cc(Br)ccc21` (stereo not drawn), the viability was 1.09% (active).

With `COc1ccc(NC(=O)C2C3C=CC(C3)C2C(=O)NCc2ccccn2)c(OC)c1` (stereo not drawn), the viability was 93.1% (inactive).

Regarding `COc1ccc2c(Cl)c(C(=O)NCc3ccco3)sc2c1`, the viability is 91.4% (inactive).

As to `CCN1CC=C2C(C#N)=C(N)C(C#N)(C#N)[C@H](c3ccoc3)[C@H]2C1`, the viability is 84.8% (inactive).

The viability is a read-out of living cells in per cent, often relative to untreated cells.
